Many of the other results were omitted from the sample, so hits are more common in it than they were.
Pf Dd2 inh – qHTS Primary assay for Inhibitors of Plasmodium falciparum Dd2 growth in vitro | Potency, µM (doses to about 28.9 µM), for the others: at the top dose activity, negative = inhibition, hits mostly inhibitors | P. falciparum Dd2 growth, SYBR Green, 72 h | AID 1347417, 2020 | 4.3% of 120,000 active; active = well fitted inhibition curve with a large enough effect;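 also: plate controls were DMSO vehicle for no effect and reference drug for full effect; nearly all actives have a fitted effect of over 65% in size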
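Infected erythrocytes (Dd2, 0.3% parasitemia, 2.5% hematocrit final) are added to compound in RPMI-1640/Albumax II medium, grown 72 h at 37C in low oxygen, then lysed with saponin/Triton-X containing SYBR Green and read by fluorescence.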
Numbers without * were called inactive; i = inactive; [ ] = remark or other dose. Potency is read from the fitted curve at half-maximal effect.

SMILES	Pf Dd2 inh
Cc1cccc(-c2ocnc2C(=O)N2C[C@@H](Oc3ccccc3)C[C@H]2C(=O)N2CCCC2)c1	-9%
CCOC(=O)c1cnc2ccc(OC(F)(F)F)cc2c1Nc1ccccc1C(=O)O	10µM*
Cc1nc(-c2c3n(c(=O)n(CC(=O)Nc4cccc(C(F)(F)F)c4)c2=O)CCCC3)no1	-22%
O=C(c1ccc2[nH]ccc2c1)N1CCCN(c2cc(-c3ccc(F)cc3)[nH]n2)CC1	-19%
Cc1nn(-c2ccc(F)cc2)c(Oc2ccc(F)cc2F)c1CCC(=O)N(C)C(C)C	-11%
CC1(COc2cccnc2)COc2ccc(C(=O)NCc3ccc4c(c3)OCO4)cc2N1 (stereo unspecified)	i
CCN(CC)C(=O)[C@@H]1CCCN1[C@@H](C(=O)NC)C1CC1	0%[44.1 µM]
COc1ccccc1Cn1cc(C(=O)c2ccc(F)cc2)c(=O)c2cc3c(cc21)OCO3	5%
COc1cc(OC)cc(C(=O)NCC2CCCN(C/C=C/c3ccccc3OC)C2)c1 (stereo unspecified)	8.9µM*
Cc1cccc(N2Cc3c(ncnc3NCc3ccc(C(F)(F)F)cc3)CN(C)C2=O)c1	1%
COc1ccc(OC2CN(Cc3ccc(F)cc3)C2)cc1	13%[44.1 µM]
Cc1noc(C)c1[S+](=O)([O-])N1CCC(c2nn(-c3ccccc3)c(=O)[nH]2)CC1	-17%
COc1cc(NC(=O)N2CCCC2c2nncn2C2CCCC2)cc(OC)c1 (stereo unspecified)	-7%
COc1ccc(C(=O)Nc2ccc3c(N4CCOCC4)ncnc3c2)c(C)c1	i
COc1cc(F)ccc1-c1nc(-c2c(C)noc2C)cc2c1cc(C)n2C	-2%[44.1 µM]
COc1ccc(CC(=O)N[C@H]2CCOC[C@H]2C2CCOCC2)c(OC)c1	-1%
CCc1ccccc1NC(=O)CC1CCN(c2ccnc(OC)n2)CC1	i
Fc1cccc(-c2cnc(Nc3ccc(N4CCOCC4)cc3)c3c2CCO3)c1	i
O=C(C1CCCC1)N1CC2(CCCCN2CC2CC2)Cc2ccccc21 (stereo unspecified)	-17%
CN1C[C@@H](NC(=O)c2cnccn2)C[C@H]1c1nc(-c2ccc(OC(F)(F)F)cc2)no1	14µM*
CC(C)CCN1CCC(N2CCN(S(=O)(=O)c3ccc(F)cc3)CC2)C1=O (stereo unspecified)	-16%
CC(=O)Nc1ccc(C(=O)N2CCC3(CC2)CN(C(=O)NC(C)C)Cc2ccccc2O3)cc1	13%
CCc1ccc(Nc2sc(C(=O)c3ccc(F)cc3)c(N)c2S(=O)(=O)c2ccccc2)cc1	8.9µM*
Cc1cccn2c(=O)c(/C=C(\C#N)c3nc4ccccc4s3)c(Oc3ccc(F)cc3)nc12	3.2µM*
CCS(=O)(=O)Nc1ccc(C)n(CC(=O)NCc2ccccc2C)c1=O	i
SMILES	Pf Dd2 inh
CCn1nccc1C(=O)N1CCC(OCC2CC2)C1 (stereo unspecified)	26%
OCc1ccc(CN2CC[C@@H](c3ccc4ccccc4c3)[C@H](O)C2)o1	-20%
CCOc1ccc(C(=O)N2CCC([C@@H]3CNC[C@H]3CO)CC2)cc1OCC	-8%
COc1ccc(CCC(=O)N2CCC(Oc3ccc(-c4noc(C)n4)cc3)C2)cc1 (stereo unspecified)	14%[5.79 µM]
COC(=O)[C@@H]1Cc2ncn(Cc3ccc(Cl)cc3)c2CN1S(=O)(=O)c1ccc(NC(C)=O)cc1	-7%
COc1ccc(NC(=O)C(NC(=O)/C=C\c2ccc3c(c2)OCO3)c2ccccc2)cc1 (stereo unspecified)	10µM*
CC(=O)N1Cc2ccccc2NC(=O)C12CCNC2 (stereo unspecified)	18%[44.1 µM]
CNC(=O)[C@@H]1C[C@H](Oc2cccnc2)CN1C(=O)c1ccc(Cc2c(C)noc2C)o1	21%
CC(C)NC(=O)N1CCC2(CC1)CC(N1CCOCC1)CCO2 (stereo unspecified)	4%
CC1(C)[C@H](Cc2cc(CN3CCCCC3)on2)C[C@@H]1NC(=O)c1ccccc1	-5%[44.1 µM]
O=C(c1ccc2nc(-c3ccccc3)cn2c1)N1CCOC(C(F)(F)F)C1 (stereo unspecified)	8%
CC1(CCC(=O)N2CCCC2C(=O)Nc2ccccc2Oc2cccnc2)CC1 (stereo unspecified)	-14%
Cc1cccc(C(=O)N2CCCC(c3noc(-c4cc5c(=O)[nH]c(C)cn5n4)n3)C2)c1 (stereo unspecified)	5.6µM*
CNC(=O)[C@H]1C[C@H](Oc2cccnc2)CN1S(=O)(=O)c1ccc(OC)cc1	-9%
Cc1cc(C)cc(Oc2nc3ccccn3c(=O)c2/C=C(\C#N)c2nc3ccccc3s2)c1	22%
CS(=O)(=O)N1CCCN(Cc2ccc(C#N)cc2)CCNC(=O)CC1c1ccccc1 (stereo unspecified)	-18%
CCOc1ncccc1Cn1cc(-c2cncnc2)nn1	-9%
COc1ccc(C)cc1NC(=O)N(Cc1ccc(C)o1)C1CCN(C(C)=O)CC1	-17%
NC(=O)c1cccc(-c2n[nH]c3c2CC(=O)N(CC2CCOCC2)C3)c1	4%[44.1 µM]
Cc1ccc2c(C(=O)NC3CC3)cnn2c1	-6%[44.1 µM]
CN1C(=O)CC[C@]2(C(=O)NCc3ccco3)CCCC[C@@H]12	-10%
Cc1cc(C)n(Cc2cc(C(=O)N3C[C@H]4CC[C@H]3C4)n[nH]2)n1	-9%

High-throughput results from PubChem BioAssay.
